# Laboratory results reported in PubChem BioAssay.
# Unmarked numbers belong to inactive results. No rule for the calls is given here.
# Molecular target: Pantothenate synthetase (Mycobacterium tuberculosis (strain ATCC 25618 / H37Rv)) (UniProt P9WIL5)
# Assay: Coupled enzyme confirmation of inhibitors against recombinant Mtb PanC (AID 375);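 also: 0% = full reaction with vehicle and 100% = no enzyme background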
# Conditions: coupled enzyme assay; at 10 µM, active compounds read high
# Chain of Pantothenate synthetase (Mycobacterium tuberculosis (strain ATCC 25618 / H37Rv)) (P9WIL5 whole entry, looked up): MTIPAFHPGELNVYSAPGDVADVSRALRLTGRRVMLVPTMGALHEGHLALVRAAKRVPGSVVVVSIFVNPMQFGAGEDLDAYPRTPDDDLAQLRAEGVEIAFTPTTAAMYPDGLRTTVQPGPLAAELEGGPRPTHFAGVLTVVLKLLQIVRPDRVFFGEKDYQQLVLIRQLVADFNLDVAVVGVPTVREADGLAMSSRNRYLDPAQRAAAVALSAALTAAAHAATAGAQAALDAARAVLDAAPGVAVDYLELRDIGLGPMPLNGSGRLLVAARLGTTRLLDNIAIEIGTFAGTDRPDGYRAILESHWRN
row,SMILES,inhibition
1,Cn1cc(Cl)c(C(=O)N(Cc2ccccc2)c2ccccn2)n1,0%
2,CCOC(=O)c1c(C)oc2ccc(NS(=O)(=O)c3ccc4c5c(cccc35)C(=O)N4)cc12,3%
3,CCN1CCCC1CN=Cc1c(O)n(-c2ccccc2)c(=O)c2ccccc12 (stereo not drawn),0%
4,N#CCC(=O)N1CCn2c1nc1ccccc12,0%
5,Cc1cc(-c2ccccc2)c2nncn2n1,3%
6,CCCCn1c(CN2CCN(CCO)CC2)nc2ccccc21,0%
7,CCCSc1nnc2nc3c(nn12)c1ccccc1n3C,0%
8,Cc1cc(/C=N/n2cnnc2)c(C)n1-c1cccc(Cl)c1,0%
9,CCN1CCc2c(C#N)c(N3CCOCC3)nc(NCc3ccccc3)c2C1,0%
10,CN1C(=O)c2c(sc3c2CCCC3)NC1c1ccccc1O (stereo not drawn),0%
11,COc1ccc(C)cc1NCc1cccc(OC)c1OC,0%
12,COC(=O)c1sc(NC(=O)c2ccoc2C)nc1C,0%
13,Fc1ccc(C(c2nnnn2Cc2ccco2)N2CCN(C3CCCCC3)CC2)cc1 (stereo not drawn),0%
14,Cn1c(=O)cc(OCC(=O)N2CCN(c3cccc(C(F)(F)F)c3)CC2)c2ccccc21,12%
15,O=C(Cn1cnc2sc(-c3ccccc3)cc2c1=O)N1CCOCC1,9%
16,Cc1ccc(CNc2cc(-c3nn4c(C)nnc4s3)ccc2C)s1,4%
17,Cc1c(NC(=O)C2CCCNC2=O)c(=O)n(-c2ccccc2)n1C (stereo not drawn),0%
18,C=CCSC1=C(C#N)C(c2ccccc2C)CC(=O)N1 (stereo not drawn),0%
